{"source": "PubChem BioAssay (NCI)", "note": "About 83,000 compounds went through this panel and 20% of them were active in at least one assay; those are over-represented in the sample as a whole.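 Treatment: one concentration, 48 hours, 96-well format. Scoring: percent growth, with anything below 10 considered active.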 The source made the active and inactive calls."}
{"test_system": "T-47D breast", "test": "NCI-60 one-dose screen, 48 h (100 = growth as untreated, 0 = no growth, -100 = all killed)", "details": "10 µM unless noted", "experimental": "Growth inhibition of the T-47D human tumor cell line is measured as a screen for anti-cancer activity. Cells are grown in 96 well plates and exposed to the test compound for 48 hours. Compounds are tested at a single concentration, which is 10^-5 M for most compounds. The reported endpoint is percent growth (GI% or GIPRCNT), where numbers from 0 - 100% represent growth inhibition, and numbers from -100% - 0 represent cell death. For example, a value of 40 represents 60% growth inhibition. A value of 0 means no net growth occurred over the course of the experiment. A value of -40 indicates 40% of cells at the beginning of the experiment died by the end of the experiment. A value of -100 means all cells are dead at the end of the experiment.\nNCI-60 Human Tumor Cell Lines Screen was performed using the standard one-dose NCI protocol, which is described in more detail at https://dtp.cancer.gov/discovery_development/nci-60/default.htm.\nCompounds with GIPRCNT values below 10 were considered active. Activity score was based on GIPRCNT using the following formula: […]\nScore is 0 for GIPRCNT values of 100 or above, 50 for GIPRCNT values of 0, and 100 for GIPRCNT values of -100."}
{"smiles": "Cc1cc(Nc2ccc(C)c(Cl)c2)n2nc(C(F)(F)F)nc2n1", "growth": "-0.705% (active)"}
{"smiles": "O=C(O)COc1ccc(Cl)cc1C1CCCCC1", "growth": "114% (inactive)"}
{"smiles": "CCOc1cc2ncc(C#N)c(Nc3ccc(OCc4cccc(F)c4)c(Cl)c3)c2cc1NC(=O)CCCCC1CCSS1", "note": "(stereo not given)", "growth": "64.4% (inactive)"}
{"smiles": "C/C1=C\\CC[C@@]2(C)O[C@H]2[C@H]2OC(=O)C(CN3CCN(CC4C(=O)O[C@H]5[C@H]4CC/C(C)=C/CC[C@@]4(C)O[C@@H]54)CC3)[C@@H]2CC1", "note": "(stereo not given in full)", "growth": "81.5% (inactive)"}
{"smiles": "COc1ccc(/C=C/C(=O)c2cc(O)ccc2O)cc1", "growth": "89.8% (inactive)"}
{"smiles": "NNCCc1ccc(NC(=O)CCCc2ccc(/C=C/C(=O)NO)cc2)cc1", "growth": "-5.44% (active)"}
{"smiles": "CN1CCN(c2ccc(Nc3c4ccccc4nc4ccccc34)cc2)CC1", "growth": "102% (inactive)"}
{"smiles": "COc1cccc(NC(=O)c2sc3nc(C)c(C(C)=O)cc3c2N)c1", "growth": "54% (inactive)"}
{"smiles": "CSc1nc(Nc2cccc(NC(=O)CCl)c2)c(C#N)c(-c2cccc([N+](=O)[O-])c2)n1", "growth": "12.2% (inactive)"}
{"smiles": "CCN(CC)c1ccc2c(c1)Oc1nc(N)c(C#N)c(N)c1C2Sc1ccc(SC)cc1", "note": "(stereo not given)", "growth": "-4.08% (active)"}
{"smiles": "CCOC(=O)n1cc(-c2nonc2-c2cn(C)c3ncccc23)c2ccccc21", "growth": "15.2% (inactive)"}
{"smiles": "CCCn1c(=O)[nH]c(N)c([C@H]2c3ccccc3Oc3[nH]c(=O)n(CCC)c(=O)c32)c1=O", "growth": "34.7% (inactive)"}
{"smiles": "COc1ccc(Nc2c3c4c(cccc4[nH]c2=O)C(=O)c2ccccc2-3)cc1", "growth": "75.6% (inactive)"}
{"smiles": "O=c1cc(CSc2nnc(SCc3cc(=O)oc4c3ccc3ccccc34)o2)c2ccc3ccccc3c2o1", "growth": "78.6% (inactive)"}
{"smiles": "Nc1n[nH]c2cc(F)c([C@@H]3Nc4ccc5[nH]ncc5c4[C@H]4C5CCC(C5)[C@@H]34)cc12", "note": "(stereo not given in full)", "growth": "97.6% (inactive)"}
{"smiles": "COc1cc(-c2nn(C)nc2-c2cc3ccccc3s2)cc(OC)c1OC", "growth": "56.5% (inactive)"}
{"smiles": "O=C1C=C(O)C(=O)C(CC2=C(O)C(=O)C=C(O)C2=O)=C1O", "growth": "104% (inactive)"}
{"smiles": "O=C(Oc1cccnc1)c1ccsc1Nc1ccnc(C(F)(F)F)c1", "growth": "72.7% (inactive)"}
{"smiles": "COc1cc(C(=O)Oc2ccccc2OC(=O)c2cc(OC)c(OC)c(OC)c2)cc(OC)c1OC", "growth": "102% (inactive)"}
{"smiles": "O=C(/C=C/C=C/c1ccc2c(c1)OCO2)N/N=C\\c1ccc(O)cc1O", "growth": "23.9% (inactive)"}
{"smiles": "Clc1ccc2c(NCCCNc3nc(-n4ccnc4)nc4ccccc34)ccnc2c1", "growth": "70.3% (inactive)"}
{"smiles": "COc1ccc2c(c1)O/C(=C\\c1cccc(OCC(=O)Nc3nc4c(s3)CCCC4)c1)C2=O", "growth": "58.4% (inactive)"}
{"smiles": "O=C1NC(=S)N[C@H]1CC(=O)n1cnc2ccccc21", "growth": "99.6% (inactive)"}
{"smiles": "O=C(COc1ccc(/C=C2\\CSc3ccccc3C2=O)cc1)Nc1nccs1", "growth": "90% (inactive)"}
{"smiles": "COc1cc(-c2ccc3c(c2)NC(=O)/C3=C\\c2ccc[nH]2)ccc1O", "growth": "35.2% (inactive)"}
{"smiles": "O=C(O)c1c(=O)cccc2ssc12", "growth": "-43% (active)"}
{"smiles": "Cc1cc(C)nc(SC2=C(Nc3cc(Cl)ccc3O)C(=O)N(Cc3ccccc3)C2=O)n1", "growth": "60.8% [30 µM] (inactive)"}
{"smiles": "O=C(CCl)Oc1ccc(-c2ccccc2)c(Br)c1", "growth": "103% (inactive)"}
{"smiles": "NC1=C(Cl)C(=O)c2ccc(S(N)(=O)=O)cc2C1=O", "growth": "-46.1% (active)"}
{"smiles": "COc1cccc(/C=N/NC(=O)c2ccccc2Nc2ccnc(C(F)(F)F)c2)c1O", "growth": "17.6% (inactive)"}
{"smiles": "CCCOc1ccc2nc(NC(=O)OC)[nH]c2c1", "growth": "89.8% (inactive)"}
{"smiles": "CC(C)(C)c1cc(C(C)(C)C)cc(S(=O)(=O)Nc2cc3ccccc3cc2C(=O)NCCN)c1", "growth": "5.06% (active)"}
{"smiles": "COc1ccc(Nc2cc(C)nc(N3CCN(c4ccnc5cc(Cl)ccc45)CC3)n2)cc1", "growth": "7.42% (active)"}
{"smiles": "COc1ccc(CN2c3ccccc3Oc3ccccc32)cc1O", "growth": "30.6% (inactive)"}
{"smiles": "Cc1ccc(C(SCC(N)C(=O)O)(c2ccccc2)c2ccc(C)cc2)cc1", "note": "(stereo not given)", "growth": "27.1% (inactive)"}
{"smiles": "Cc1ncc(C(=O)Nc2ccc(CN3CCN(C)CC3)c(C(F)(F)F)c2)cc1C#Cc1cnc2cccnn12", "growth": "40% (inactive)"}
{"smiles": "OCCN1CCN(c2nc(Nc3ccc(-c4nc5ccccc5[nH]4)cc3)c3cn[nH]c3n2)CC1", "growth": "-68.4% (active)"}
{"smiles": "COc1ccc(SC2c3ccc(C)cc3Oc3nc(N)c(C#N)c(N)c32)cc1", "note": "(stereo not given)", "growth": "-34.5% (active)"}
{"smiles": "CC/C=C\\C[C@H]1C/C=C2/C(=O)C=C[C@H]2C/C=C\\CCCC(=O)O1", "growth": "27.4% (inactive)"}
{"smiles": "C=C(C)[C@@H]1CC[C@]2(C(=O)OC)CC[C@]3(C)[C@H](CC[C@@H]4[C@@]5(C)C/C(=C/c6ccc(OC)cc6)C(=O)C(C)(C)[C@@H]5CC[C@]43C)[C@@H]12", "growth": "101% (inactive)"}
